From PubChem
Cruzain inh Det: qHTS Assay for Promiscuous and Specific Inhibitors of Cruzain (with detergent); Cruzipain (Trypanosoma cruzi), P25779; purified cruzain, Z-FR-AMC fluorescence, 0.01% Triton; Potency, µM, without a hit: max response, negative = inhibition, hits mostly inhibitors; actives 0.43% (n = 200,000);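 further: plate controls were neutral wells for no effect and buffer without enzyme for full effect; nearly all actives have a fitted effect of over 40% in size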
Target sequence (P25779 123-467 limits assumed): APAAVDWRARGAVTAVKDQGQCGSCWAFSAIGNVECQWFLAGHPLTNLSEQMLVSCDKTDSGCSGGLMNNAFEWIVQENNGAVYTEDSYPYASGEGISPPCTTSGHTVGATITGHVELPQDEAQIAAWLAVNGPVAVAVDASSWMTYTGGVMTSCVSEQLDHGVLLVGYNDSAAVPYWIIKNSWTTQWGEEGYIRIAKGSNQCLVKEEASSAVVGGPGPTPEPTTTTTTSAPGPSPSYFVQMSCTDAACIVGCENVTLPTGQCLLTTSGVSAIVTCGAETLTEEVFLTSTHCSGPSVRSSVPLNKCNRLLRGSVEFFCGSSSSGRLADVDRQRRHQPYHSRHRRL
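Enzyme 1.5 nM, Z-FR-AMC 2 uM, NaOAc 100 mM pH 5.5, DTT 5 mM, Triton X-100 0.01%; 15 min RT compound preincubation; kinetic ex360/em450, 60 s delta.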
Cruzain noTriton: qHTS Assay for Promiscuous and Specific Inhibitors of Cruzain (without detergent); actives 2.3% (n = 200,000); purified cruzain, Z-FR-AMC fluorescence, no detergent; Potency, µM, without a hit: max response, negative = inhibition, actives largely listed as inhibitors;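 further: plate controls were enzyme without inhibitor for no effect and buffer without enzyme for full effect; nearly all actives have a fitted effect of over 40% in size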
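Detergent-free condition (0.00005% Triton X-100) in acetate buffer pH 5.5 with DTT. 1.5 nM enzyme and compound were pre-mixed 15 min, then 2 uM Z-FR-AMC substrate added; reaction progress from fluorescence change between first and third reads (60 s).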
An asterisk follows results filed as active; ! = not active in a repeat. This is a sample that favours compounds with a hit; in the whole collection about 2.6% have one here. The call rests on the fitted dose curve; in most records, active means well fitted curve in the direction sought with a large enough effect; inconclusive means small, poorly fitted or top-dose-only effect, or another doubt; inactive means no such curve, though single readings can be large; an effect the other way counts as inactive or inconclusive. Potency means the concentration at half of the fitted maximal effect.

Results for COc1ccc(CNC(=O)C(C)n2nc(C)c3sc4ccccc4c3c2=O)cc1OC (stereo unspecified) ?
Cruzain inh Det: -2.5%; Cruzain noTriton: -1.7%

Results for N#Cc1c(C(F)(F)F)cc(-c2cccs2)nc1SCc1ccc(F)cc1 ?
Cruzain inh Det: -1.4%; Cruzain noTriton: 7.7%

How did CN(C)CCNC(=O)c1cc2c(s1)-c1ccccc1OC2 do in these assays?
Cruzain inh Det: inconclusive; Cruzain noTriton: 10µM*

Results for CC1CCCCN1C(=O)CSc1nc2ccccc2nc1Cc1ccc(Cl)cc1 (stereo unspecified) ?
Cruzain inh Det: -1.7%; Cruzain noTriton: -5.5%

What do the screens show for `COc1cc(NS(=O)(=O)c2ccc(NC(=S)NC(=O)c3sc4ccccc4c3Cl)cc2)nc(OC)n1`?
Cruzain inh Det: -5.5%; Cruzain noTriton: -7.0%

What do the screens show for `CCOC(=O)c1ccc(NC(=O)Nc2c[nH]c(=O)[nH]c2=O)cc1`?
Cruzain inh Det: 2.3%; Cruzain noTriton: 8.1%

What do the screens show for `O=C1C=CC2(OCCCO2)C(Br)=C1CO`?
Cruzain inh Det: 1.8%; Cruzain noTriton: 7.6%

What do the screens show for `O=C(NC1=NCCS1)c1cc(-c2ccc(-c3ccccc3)cc2)nc2ccccc12`?
Cruzain inh Det: -3.2%; Cruzain noTriton: 7.94µM*

How did CC(C)/C(=N/[N+](C)(C)C)c1ccccc1 do in these assays?
Cruzain inh Det: 5.3%; Cruzain noTriton: 8.7%

What do the screens show for `Cc1cccc(C)c1NC(=O)CSc1nc(C)c(CC(=O)c2ccc(Br)cc2)c(C)c1C#N`?
Cruzain inh Det: 1.7%; Cruzain noTriton: 31.6µM*

Results for Cc1ccc(Cc2cnc(NC(=O)/C(C#N)=C/c3ccc(-c4ccccc4[N+](=O)[O-])o3)s2)cc1 ?
Cruzain inh Det: -0.7%; Cruzain noTriton: 10µM*

Results for Cc1cc(-c2nc3ncccc3o2)ccc1N ?
Cruzain inh Det: 28.2µM*; Cruzain noTriton: inconclusive

Results for Cc1cc2oc(=O)cc(-c3ccccc3)c2c(C)c1-c1sccc1C=O ?
Cruzain inh Det: 0.6%; Cruzain noTriton: inconclusive

What do the screens show for `Cc1ccc(CN2C(=O)C3(c4ccccc42)N(c2ccc(C)c(Cl)c2)C(=O)CS3(=O)=O)cc1` (stereo unspecified)?
Cruzain inh Det: -4.0%; Cruzain noTriton: 1.26µM*

What do the screens show for `COc1ccccc1-c1csc(NC(=O)c2cc(-c3cccs3)nc3ccccc23)n1`?
Cruzain inh Det: -3.0%; Cruzain noTriton: 3.98µM*

What do the screens show for `CCOc1ccc(NC(=O)c2ccc3c(c2)nnn3C2CCCC2)cc1`?
Cruzain inh Det: -0.6%; Cruzain noTriton: -5.5%

How did CC(C)C(=O)N1c2nc(C(C)C)nn2C2(CCCCC2)[C@@H]2CCCC[C@@H]21 do in these assays?
Cruzain inh Det: -1.5%; Cruzain noTriton: -29.2%

How did COc1cc(/C=c2\sc3n(c2=O)C(c2ccccc2)C(c2ccccc2)=NN=3)ccc1O (stereo unspecified) do in these assays?
Cruzain inh Det: 5.4%; Cruzain noTriton: 15.8µM*

Results for CC1(N)CCC(C(C)(C)N)CC1 (stereo unspecified) ?
Cruzain inh Det: 1.7%; Cruzain noTriton: 1.7%

Results for CC(C)c1ccc(NC(=O)Cn2nnc(C(=O)NCc3ccc(Cl)cc3)c2N)cc1 ?
Cruzain inh Det: -0.5%; Cruzain noTriton: 7.94µM*

How did Cc1ccc(Nc2nc(-c3sc(NC(=O)c4ccco4)nc3C)cs2)cc1 do in these assays?
Cruzain inh Det: 2.7%; Cruzain noTriton: -25.7%

How did CN1C(=O)C2(c3ccccc31)N(c1ccccc1)C(=O)CS2(=O)=O (stereo unspecified) do in these assays?
Cruzain inh Det: 0.4%; Cruzain noTriton: inconclusive

What do the screens show for `COc1ccc2cc(C#N)c(SCC(=O)NNC(=O)Cc3ccccc3)nc2c1`?
Cruzain inh Det: 4.5%; Cruzain noTriton: 12.6µM*

What do the screens show for `Cc1ccc(CNc2nc(N)c([N+](=O)[O-])c(NCc3ccccc3)n2)cc1`?
Cruzain inh Det: -1.6%; Cruzain noTriton: inconclusive

What do the screens show for `O=C(COc1ccc(/C=N/NC(=O)c2ccccc2)cc1)Nc1ccc([N+](=O)[O-])cc1`?
Cruzain inh Det: 2.3%; Cruzain noTriton: 12.6µM*

Results for O=C1[C@@H]2Cc3c([nH]c4ccccc34)[C@@H](c3ccccc3)N2C(=O)[C@@H]2Cc3c([nH]c4ccccc34)[C@@H](c3ccccc3)N12 ?
Cruzain inh Det: 6.0%; Cruzain noTriton: 10µM*

What do the screens show for `O=C(O)CSCc1cccc2ccccc12`?
Cruzain inh Det: 2.8%; Cruzain noTriton: -4.3%

How did O=C(CN1CCN(CCN2C(=O)c3cccc4cccc(c34)C2=O)CC1)c1ccc(F)cc1 do in these assays?
Cruzain inh Det: -28.4%; Cruzain noTriton: inconclusive

How did CC(C)[C@H](CO)Nc1nc(Nc2cccc(Cl)c2)c2ncn(C(C)C)c2n1 do in these assays?
Cruzain inh Det: -4.3%; Cruzain noTriton: inconclusive

How did COc1ccc(/C=N/OCc2nc3c4c(ncn3n2)Oc2ccc3ccccc3c2C4c2ccccc2)cc1 (stereo unspecified) do in these assays?
Cruzain inh Det: 5.0%; Cruzain noTriton: 1.58µM*

Results for COc1ccc(NCc2cc3cc4c(cc3n(CC(=O)Nc3cc(C)cc(C)c3)c2=O)OCO4)cc1 ?
Cruzain inh Det: -5.0%; Cruzain noTriton: inconclusive

Results for COc1ccccc1NC(=O)c1ccc(S(=O)(=O)N2CCCC2)cc1 ?
Cruzain inh Det: -0.8%; Cruzain noTriton: -0.6%

Results for O=C(NCCCN1CCOCC1)[C@@H]1CSC2c3ccccc3C(=O)N21 (stereo partly specified) ?
Cruzain inh Det: -2.3%; Cruzain noTriton: -0.4%

Results for CCc1nn(C(C)C(=O)NC(C)CCc2ccco2)c(=O)c2cc3occc3n12 (stereo unspecified) ?
Cruzain inh Det: -7.7%; Cruzain noTriton: -4.4%

Results for Cc1nc2ccccc2nc1-c1ccc(N=[N+]([O-])c2ccc(-c3nc4ccccc4nc3C)cc2)cc1 ?
Cruzain inh Det: 1.3%; Cruzain noTriton: 8.5%

What do the screens show for `COc1ccccc1OCC(=O)NCCc1nc2ccccc2[nH]1`?
Cruzain inh Det: 15.8µM*; Cruzain noTriton: 12.6µM*

How did CC(=O)NCCNC(=O)[C@H](Cc1ccccc1)NC(=O)c1cccs1 do in these assays?
Cruzain inh Det: 4.2%; Cruzain noTriton: 1.6%

How did CC(=O)Nc1cc(NC(C)=O)cc(-c2nc3ccccc3[nH]2)c1 do in these assays?
Cruzain inh Det: -2.5%; Cruzain noTriton: -3.0%

What do the screens show for `O=C(NCc1ccco1)c1ccc(Cn2c(=O)c3ccccc3n(Cc3cccc(Cl)c3)c2=O)cc1`?
Cruzain inh Det: 0.7%; Cruzain noTriton: inconclusive

How did C=CCNc1ncnc2c1[nH]c1ccc(C)cc12 do in these assays?
Cruzain inh Det: -20.7%; Cruzain noTriton: -18.3%

What do the screens show for `Nc1ccc(-c2nc3ccc([N+](=O)[O-])cc3[nH]2)cc1`?
Cruzain inh Det: -9.0%; Cruzain noTriton: -1.6%

How did COC(=O)N1CCC2(CCCN(c3ccc(-c4ccccc4)cc3)C2)CC1 do in these assays?
Cruzain inh Det: -4.7%; Cruzain noTriton: -5.2%

How did CCCCC/C=C\C/C=C\CCCCCCCCCC(=O)NCCc1ccc(O)c(O)c1 do in these assays?
Cruzain inh Det: 2.8%; Cruzain noTriton: -19.2%

How did O=c1c(-c2cccs2)nc2cnc(N3CCNCC3)nc2n1C1CC1 do in these assays?
Cruzain inh Det: -1.9%; Cruzain noTriton: -1.9%
